The values that follow come from PubChem BioAssay (NCI).

Holding throughout (assay): NCI-60 one-dose screen, 48 h (100 = growth as untreated, 0 = no growth, -100 = all killed)
Holding throughout (conditions): 10 µM unless noted

Assay [1] deals with SR leukemia.
The test system of assay [2] is RPMI-8226 leukemia.
Assay [3] has as its system OVCAR-8 ovarian.
Assay [4] deals with OVCAR-5 ovarian.
Assay [5] deals with OVCAR-4 ovarian.
Assay [6] deals with SK-OV-3 ovarian.
For assay [7], the system named is IGROV1 ovarian.
The test system of assay [8] is OVCAR-3 ovarian.
For assay [9], the system named is HS 578T breast.
Assay [10] relates to NCI/ADR-RES ovarian.
For assay [11], the system named is T-47D breast.
The test system of assay [12] is BT-549 breast.
In assay [13] the test system is MDA-MB-435 melanoma.
In assay [14] the test system is SW-620 colon.
In assay [15] the test system is MCF7 breast.
In assay [16] the test system is HCT-116 colon.
Assay [17] relates to KM12 colon.

Molecules are shown by their SMILES. This is part of a sample that, as a whole, favours compounds with a hit. Of some 83,000 tested, about 20% had one in any assay.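 A percent growth of 40 corresponds to 60% growth inhibition; 0 means no net growth; -100 means all cells died. Active threshold: below 10.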 Values without a mark were called inactive. Activity calls are given as the source filed them.

Take `NC(=O)CCC(C(=O)O)N1C(=O)c2ccc(O)cc2C1=O` (stereo not drawn): the growth is 139% in assay [1]; 82.1% in [2]; 106% in assay [3]; 131% in [4]; 123% in assay [5]; -100% (active) in assay [6]. For the same molecule, the growth was 105% in assay [7]; 97.6% in [8]; 107% in assay [9]; 132% in assay [10]; 102% in assay [11]; 101% in assay [12]. The growth is 94% in assay [13]; 111% in [14]; 105% in [15]; 109% in assay [16]; 103% in assay [17].

Consider `O=C(NNc1nccc(Nc2ccc(S(=O)(=O)Nc3ccncc3)cc2)n1)c1ccccc1`, for which the growth in [1] was 87.6%; in [2], 95.6%; in assay [3] it was 99.4%; in [4], 101%; in assay [5], 106%; in assay [6] it was 107%. Besides, the growth in [7] is 102%; in assay [8] it was 100%; in assay [9] it was 110%; in assay [10], 85.4%; in assay [11], 92.6%; in assay [12] it was 89.5%. Moreover, the growth was 105% in assay [13]; 106% in [14]; 94% in assay [15]; 99.2% in assay [16]; 101% in assay [17].

For the molecule `COc1ccc(-c2nc(/C=C3\SC(=NCc4ccccc4)NC3=O)c3ccccn23)cc1`, the growth was 3.32% (active) in [1]; -3.83% (active) in assay [2]; -24.6% (active) in assay [3]; -15% (active) in assay [4]; -71.9% (active) in [5]; -46.7% (active) in [6]. For the same molecule, the growth in assay [7] is -44.7% (active); in assay [8] it was -88.5% (active); in assay [9] it was -35.3% (active); in assay [10], -4.46% (active); in assay [11] it was -67% (active); in [12], -92.9% (active). Further, the growth in assay [13] is -4.34% (active); in assay [14], -55.5% (active); in assay [15], -62.2% (active); in assay [16], -97.2% (active); in [17] it was -78% (active).

As to `CCOC(=O)c1nc(Nc2ccc(NC(=O)Nc3ccc(F)cc3)cc2)c2ccccc2n1`, the growth in assay [1] was 90.2%; in assay [2], 109%; in assay [3], 106%; in assay [4] it was 108%; in assay [5], 114%; in assay [6], 100%. The growth in assay [7] is 102%; in assay [8], 102%; in assay [9], 99.9%; in [10], 92.7%; in [11], 99.2%; in assay [12], 106%. In addition, the growth in [13] was 101%; in assay [14], 96.9%; in [15], 96.5%; in assay [16], 101%; in assay [17] it was 102%.

Consider `O=C1Nc2ccccc2/C1=C\c1nc(-c2ccccc2)n2ccccc12`, for which the growth is 101% in assay [1]; 81.9% in assay [2]; 95.5% in assay [3]; 90.6% in assay [4]; 73.7% in assay [5]; 81% in assay [6]. Moreover, the growth in [7] is 67%; in assay [8] it was 115%; in assay [9], 118%; in [10], 93.9%; in assay [11], 43.1%; in assay [12] it was 85.5%. Moreover, the growth in [13] is 90.5%; in assay [14], 103%; in assay [15] it was 52.9%; in assay [16] it was 76.3%; in assay [17] it was 74.3%.

For `CCOC(=O)c1cc(-c2ccc([N+](=O)[O-])cc2)n(-c2ccc(C(=O)O)c(O)c2)c1C`, the growth is 67.1% in assay [1]; -3.07% (active) in assay [2]; 38.6% in assay [3]; 114% in [4]; 52% in [5]; 95.6% in assay [6]. Also, the growth is -11.3% (active) in [7]; 79.6% in [8]; 67.8% in assay [9]; 57.5% in assay [10]; 38.2% in [11]; 95.7% in assay [12]. Also, the growth is 50.6% in assay [13]; 93.2% in assay [14]; 53.9% in assay [15]; 49.4% in assay [16]; 86.8% in assay [17].

Consider `COc1ccccc1NC(=O)Cn1cc(CN2CCN(c3ccnc4cc(Cl)ccc34)CC2)nn1`, for which the growth in assay [1] is 92.1%; in assay [2], 50.9%; in [3] it was 93.4%; in [4] it was 82.9%; in assay [5], 94.1%; in [6], 86.6%. Besides, the growth in assay [7] is 90.6%; in assay [8], 101%; in assay [9], 88.5%; in assay [10], 91.5%; in [11], 81.7%; in [12], 96.8%. The growth in assay [13] is 97.6%; in assay [14], 91.9%; in assay [15], 83.5%; in assay [16], 98.3%; in [17], 89.6%.

With `COC(=O)CNC(=O)[C@H](Cc1ccccc1)NCc1ccncc1`, the growth in assay [1] was 97%; in [2], 91%; in assay [3], 98.3%; in assay [4], 105%; in assay [5], 107%; in [6], 80.7%. In addition, the growth in assay [7] was 104%; in assay [8], 113%; in assay [9], 106%; in [10], 103%; in assay [11], 89.6%; in assay [12], 96.4%. In addition, the growth in assay [13] is 110%; in assay [14], 102%; in assay [15] it was 92.9%; in [16] it was 100%; in [17], 103%.

`C1=CN2CC(c3ccccc3)=NNC2c2ccccc21` (stereo not drawn): the growth is 97% in assay [1]; 69.8% in assay [2]; 92% in [3]; 106% in assay [4]; 83% in [5]; 92.2% in assay [6]. Besides, the growth in [7] is 22.8%; in assay [8], 81.5%; in assay [9], 86.7%; in assay [10] it was 80.6%; in assay [11], 88.7%; in [12] it was 61.7%. Moreover, the growth was 96.5% in assay [13]; 96.7% in [14]; 67.3% in assay [15]; 85.6% in assay [16]; 99.4% in assay [17].
